{"source": "PubChem BioAssay AID2314", "about": "(National Center for Advancing Translational Sciences (NCATS), 2010)", "note": "Where “and” joins values, the source holds several entries; their conditions need not be identical. Equal entries are not always repeated. Out of some 300,000 compounds screened, about 37,000 (12%) were called active. No stated cut-off is given here; in the data, active means max response mostly above about 13% (no sharp cut-off); inactive means mostly below about 14%. The sample as a whole holds a higher share of actives than the screen did.", "data": [{"assay": "Cycloheximide Counterscreen for Small Molecule Inhibitors of Shiga Toxin; further: read at 38.3 µM for the half of the compounds with a filed dose; 0% is about no effect", "conditions": "cell reporter, cycloheximide protein synthesis inhibition counterscreen; stronger effect = higher value", "values": [{"smiles": "CC12CN(NC(=O)c3ccc(Cl)cc3)C3(C#N)CC1CCC23C", "note": "(stereo not drawn)", "max response": "-3.78% (inactive)"}, {"smiles": "COC(=O)c1ccc(NC(=O)CSc2nnc(CNc3ccc(OC)cc3)n2C)cc1", "max response": "15.4% (active)"}, {"smiles": "CCOC(=O)c1cn[nH]c1NC(=S)Nc1ccccc1", "max response": "67.1% (active)"}, {"smiles": "COc1cccc(/C=N/NC(=O)c2cccc([N+](=O)[O-])c2)c1OS(=O)(=O)c1ccc(C)cc1", "max response": "1.94% (inactive)"}, {"smiles": "COc1ccc(NC(=O)CCCNC(=O)Cn2cnc3sc4c(c3c2=O)CCCC4)cc1OC", "max response": "-1.82% (inactive)"}, {"smiles": "O=C(C1=C(O)C(=O)N(CCOCCO)C1c1ccccn1)c1cccs1", "note": "(stereo not drawn)", "max response": "15.5% (active)"}, {"smiles": "CN(Cc1ccccc1)C(=O)C1CCCN(c2ncnc3c2nc2n3CCCCC2)C1", "note": "(stereo not drawn)", "max response": "-3.17% (inactive)"}, {"smiles": "COc1ccc(Cl)cc1C(=O)NCC#N", "max response": "-1.71% (inactive)"}, {"smiles": "Cn1c(Cn2nnc3ccccc32)nnc1SCC(=O)c1ccccc1F", "max response": "1.74% (inactive)"}, {"smiles": "O=S(=O)(c1ccccc1)c1nc(Cc2ccccc2)oc1N1CCOCC1", "max response": "-5.23% (inactive)"}, {"smiles": "O=C(CN1CCSCC1)N/N=C/c1ccc(Cl)cc1", "max response": "11.3% (inactive)"}, {"smiles": "COc1ccc(NC(=O)N2CCC(Cc3ccccc3)CC2)cc1", "max response": "19.5% (active)"}, {"smiles": "Cc1cccc(N2CCN(c3ccc(C(N)=O)cc3[N+](=O)[O-])CC2)c1C", "max response": "-1.03% (inactive)"}, {"smiles": "O=c1c2ccccc2nnn1CSc1nc2sc3c(c2c(=O)n1CC1CCCO1)CCC3", "note": "(stereo not drawn)", "max response": "-2.17% (inactive)"}, {"smiles": "COc1cccc2[nH]c(C(=O)NCCc3ccccc3)cc12", "max response": "42.7% (active)"}, {"smiles": "COc1cccc(NC(=O)c2ccc(Cn3cc([N+](=O)[O-])cn3)o2)c1", "max response": "1.95% (inactive)"}, {"smiles": "O=C(c1ccccc1)N1CCN(C(=O)c2cc3nc(-c4ccccc4)cc(C(F)(F)F)n3n2)CC1", "max response": "-1.97% (inactive)"}, {"smiles": "O=C(COc1ccc(Cl)cc1)NC(=S)Nc1ccccc1N1CCOCC1", "max response": "1.2% (inactive)"}, {"smiles": "Cc1c(NS(=O)(=O)c2ccc(NC3CCCC3)c([N+](=O)[O-])c2)c(=O)n(-c2ccccc2)n1C", "max response": "-1.22% (inactive)"}, {"smiles": "Cc1cc(C)nc(S/C=C/C(=O)c2ccccc2)n1", "max response": "109% (active)"}, {"smiles": "O=Cc1c(Nc2ccccc2Cl)nc2ccccn2c1=O", "max response": "-2.35% (inactive)"}, {"smiles": "Cc1cc(-c2n[nH]c(=S)n2-c2ccc(C)c(C)c2)no1", "max response": "10.2% (inactive)"}, {"smiles": "O=C(Nc1ccc2ccccc2c1)Nc1ccc2snnc2c1", "max response": "14.6% (inactive)"}, {"smiles": "Cc1c(C(C)(C)O)[nH]c2ccc(C#N)cc12", "max response": "6.81% (inactive)"}, {"smiles": "Cc1ccccc1NC(=O)c1cc(S(=O)(=O)N2CCOCC2)cs1", "max response": "1.05% (inactive)"}, {"smiles": "COc1ccc(S(=O)(=O)N2CCOC2CNC(=O)C(=O)NCc2ccc(F)cc2)cc1", "note": "(stereo not drawn)", "max response": "-1.46% (inactive)"}, {"smiles": "CCCc1cc(=O)oc2c(C)c(OC(C)C(=O)NCC(O)c3ccccc3)ccc12", "note": "(stereo not drawn)", "max response": "-2.74% (inactive)"}, {"smiles": "COc1ccc(C2=Nc3cc(C)ccc3OC2)cc1", "max response": "33.1% (active)"}, {"smiles": "CCOC(=O)c1sc(/N=C/C2=C(O)CC(C)(C)CC2=O)c(C(=O)OCC)c1C", "max response": "65.5% (active)"}, {"smiles": "CC(C)C(=O)Nc1cccc(NC(=O)c2ccc([N+](=O)[O-])cc2Cl)c1", "max response": "27.7% (active)"}, {"smiles": "Cc1cccc(OCC(=O)NCCCNC(=O)c2ccccn2)c1", "max response": "-3.32% (inactive)"}, {"smiles": "O=C(Nc1ccncc1)c1c(F)cccc1F", "max response": "14.2% (inactive)"}, {"smiles": "CN1CCN(C(=O)c2ccccc2NC(=O)COc2ccccc2Cl)CC1", "max response": "16.7% (inactive)"}, {"smiles": "CCc1cc(=O)oc2c(C)c(OCC(=O)NCCN3CCOCC3)ccc12", "max response": "1.6% (inactive)"}, {"smiles": "CCOC(=O)C1CCN(C(=O)CN2C(=O)c3cccnc3Oc3ccc(C)cc32)CC1", "max response": "-3.81% (inactive)"}, {"smiles": "Cc1ccc2c(c1)C(c1ccccc1)N(C(=O)c1ccc(S(=O)(=O)N3CCOCC3)cc1)CC(=O)N2", "note": "(stereo not drawn)", "max response": "-1.59% (inactive)"}, {"smiles": "O=C(c1cccc(F)c1)N1CCN(c2ccc([N+](=O)[O-])c3cccnc23)CC1", "max response": "-5.99% (inactive)"}, {"smiles": "CC1CCN(C(=O)c2ccc3c(=O)n4c(nc3c2)CCCCC4)CC1", "max response": "14.9% (inactive)"}, {"smiles": "Cc1cccc(NC(=O)N(Cc2cc3cc(C)cc(C)c3[nH]c2=O)CC2COCCO2)c1", "note": "(stereo not drawn)", "max response": "-3.44% (inactive)"}, {"smiles": "O=C(Cc1cc(=O)[nH][nH]1)N/N=C/c1ccccc1[N+](=O)[O-]", "max response": "-3.9% (inactive)"}, {"smiles": "CCn1c(CNC(=O)c2cc(OC)c(OC)c(OC)c2)cc2cc(C)ccc21", "max response": "-0.507% (inactive)"}, {"smiles": "C/C(CC(=O)NC(C)(C)C)=N\\NC(=O)c1ccco1", "max response": "40.4% (active)"}, {"smiles": "Cc1ccc(OCC(=O)Nn2cnc3ccccc32)cc1", "max response": "8.71% (inactive)"}, {"smiles": "CC(C)(C)Nc1c(N)c(=O)oc2ccccc12", "max response": "-1.31% (inactive)"}, {"smiles": "CC(=O)c1cccc(NC(=O)COc2ccc(S(=O)(=O)N3CCOCC3)cc2)c1", "max response": "0.879% (inactive)"}, {"smiles": "Cn1c(=O)c(C(=O)Nc2ncccn2)c(O)c2ccccc21", "max response": "17.3% (active)"}, {"smiles": "O=C(c1cc(-c2ccncc2)nc2ccccc12)N1CCC2(CC1)OCCO2", "max response": "2.43% (inactive)"}, {"smiles": "O=C(NCc1ccccc1)C1=C[C@@H](C2CCCCC2)C[C@@H](OCc2ccc(CO)cc2)O1", "max response": "-2.03% (inactive)"}, {"smiles": "COC(=O)C(C(=O)Nc1cccc(C)n1)C1CCCCCC1", "note": "(stereo not drawn)", "max response": "0.569% (inactive)"}, {"smiles": "Cc1ccc(CNC(=O)CSc2nnc3c(n2)[nH]c2ccc(F)cc23)cc1", "max response": "-7.47% (inactive)"}, {"smiles": "COc1cccc(-c2nc(CS(=O)CC(=O)NCc3ccc(F)cc3)c(C)o2)c1", "note": "(stereo not drawn)", "max response": "-2.32% (inactive)"}, {"smiles": "CCOC(=O)c1c(C)[nH]c(C2=NNC(=NC(C)COC)SC2)c1C", "note": "(stereo not drawn)", "max response": "42.6% (active)"}, {"smiles": "CCOc1ccc(N(CC(=O)NCC2CCCO2)S(=O)(=O)c2ccc(C)cc2)cc1", "note": "(stereo not drawn)", "max response": "0.744% (inactive)"}, {"smiles": "Cc1ccc(NC(=O)C2CCN(S(=O)(=O)c3ccc4c(c3)NC(=O)CO4)CC2)cc1C", "max response": "1.16% (inactive)"}, {"smiles": "O=C(C1CCCO1)N(Cc1ccccc1)c1ccccc1", "note": "(stereo not drawn)", "max response": "-0.517% (inactive)"}, {"smiles": "O=C(NC(=S)NC1CCSC1=O)c1ccccc1F", "note": "(stereo not drawn)", "max response": "24.5% (active)"}, {"smiles": "O=C(CCNS(=O)(=O)c1cccs1)N1CCN(c2ccc(F)cc2)CC1", "max response": "-5.58% (inactive)"}, {"smiles": "Cc1cc(=O)oc2c(C)c(OCC(=O)NCCc3ccc(S(N)(=O)=O)cc3)ccc12", "max response": "-1.87% (inactive)"}, {"smiles": "O=C(Nc1ccc(F)cc1)C1CCN(C(=O)c2ccc([N+](=O)[O-])cc2)CC1", "max response": "3.26% (inactive)"}, {"smiles": "COC(=O)c1ccc(CNC(=O)c2ccc3oc(C(C)C)nc3c2)cc1", "max response": "49.5% (active)"}, {"smiles": "O=C(O)CS/C(=C\\c1ccc(F)cc1)c1nc2ccccc2s1", "max response": "37.2% (active)"}, {"smiles": "COCCn1c(SCC(=O)c2[nH]c(C)c(C(C)=O)c2C)nc2ccccc2c1=O", "max response": "-3.66% (inactive)"}, {"smiles": "CN(C)c1ccc(/C=C/C(=O)c2ccc(C(C)(C)C)cc2)cc1[N+](=O)[O-]", "max response": "9.22% (inactive)"}, {"smiles": "C/C(=N\\NC(=O)C1(C)CC1(Br)Br)c1ccc(C)cc1C", "note": "(stereo not drawn)", "max response": "12.6% (inactive)"}, {"smiles": "Cc1ccc(NC(=O)Cn2nc(C)c3ccccc3c2=O)c(C)c1", "max response": "-1.38% (inactive)"}, {"smiles": "CC1Cc2ccccc2N1C(=O)CSc1nnc(C2CC2)n1C", "note": "(stereo not drawn)", "max response": "-2.64% (inactive)"}, {"smiles": "O=C(C1CC(=O)N(c2ccc(F)cc2)C1)N1CCN(c2ccccc2)CC1", "note": "(stereo not drawn)", "max response": "-1.52% (inactive)"}, {"smiles": "COc1ccc(-n2c(SC)nc(O)cc2=O)cc1", "max response": "-4.06% (inactive)"}, {"smiles": "COC(=O)c1ccc(Sc2ccc(F)cc2)c(N)c1", "max response": "24.1% (active)"}, {"smiles": "CC(C)n1c(NCc2c[nH]c3ccccc23)nc2ccccc21", "max response": "5.28% (inactive)"}, {"smiles": "CSc1cccc(NC(=S)N(Cc2ccccc2)Cc2ccccn2)c1", "max response": "7.83% (inactive)"}, {"smiles": "CCOC(=O)c1ccccc1NC(=O)COC(=O)CCC(=O)N1CCOCC1", "max response": "-1.15% (inactive)"}, {"smiles": "O=C(NCc1ccccn1)c1cc(Br)ccc1Cl", "max response": "17.7% (inactive)"}, {"smiles": "FC(F)(F)c1nc2ccccc2nc1N/N=C/c1ccc(Cl)cc1", "max response": "-0.973% (inactive)"}, {"smiles": "CSc1ccc(/C=N\\NC(=O)CC(=O)NC(C)C)cc1", "max response": "1.43% (inactive)"}, {"smiles": "Cn1cnc2c1c(=O)n(Cc1ccccc1C#N)c(=O)n2C", "max response": "7.66% (inactive)"}, {"smiles": "Cc1[nH]nc(-c2ccc(OCc3cnn(-c4ccccc4)c3)cc2O)c1Oc1ccc(Cl)cc1", "max response": "0.856% (inactive)"}, {"smiles": "Cc1ccc2cc(/C=N/Nc3ccc(C(=O)O)cc3)c(Cl)nc2c1", "max response": "33.1% (active)"}, {"smiles": "O=C(COc1ccc(Cl)cc1Cl)NCCCNC(=O)c1cnccn1", "max response": "-1.68% (inactive)"}, {"smiles": "O=C(CSCc1ccc(Cl)cc1)N1CCN(Cc2ccc3c(c2)OCO3)CC1", "max response": "10.5% (inactive)"}, {"smiles": "CCCCCCNS(=O)(=O)c1ccccc1Br", "max response": "-2.52% (inactive) and 6.23% (inactive)"}, {"smiles": "COc1ccc(NC(=O)CSc2ncnc3[nH]ncc23)cc1", "max response": "1.38% (inactive)"}, {"smiles": "COc1ccc(NC(=O)CC2COc3ccccc3O2)c(OC)c1", "note": "(stereo not drawn)", "max response": "24.3% (active)"}, {"smiles": "CC(C)c1nc2cc(C(=O)NC(C)c3cnn(C)c3)ccc2o1", "note": "(stereo not drawn)", "max response": "16.9% (active)"}, {"smiles": "O=C(CSCC(=O)Nc1cccc([N+](=O)[O-])c1)Nc1ccccc1", "max response": "7.14% (inactive)"}, {"smiles": "CCCOc1ccc(Cn2ccnc2)cc1[N+](=O)[O-]", "max response": "6.93% (inactive)"}, {"smiles": "O=C(Nc1cccc(F)c1)c1ccc(S(=O)(=O)N2CCCC2)cc1", "max response": "-1.88% (inactive)"}, {"smiles": "COc1ccc(-c2nc3c(s2)CCc2onc(-c4ccc(OC)cc4)c2-3)cc1", "max response": "-2.4% (inactive)"}, {"smiles": "Cn1nc(-c2ccccc2)c2cc([N+](=O)[O-])ccc21", "max response": "1.38% (inactive)"}, {"smiles": "COc1cc(CC(=O)N/N=C/c2ccccc2)c([N+](=O)[O-])cc1OC", "max response": "16.2% (inactive)"}, {"smiles": "COC(=O)C(=Nc1ccccc1)/C(C(=O)C(=O)N(C)c1ccccc1)=C(\\O)c1ccc(Cl)cc1", "max response": "23.6% (active)"}, {"smiles": "COc1ccc(S(=O)(=O)NCCOc2ccccc2)cc1F", "max response": "-4.53% (inactive)"}, {"smiles": "NC(=O)CC(NC(=O)Cc1cccc2ccccc12)c1ccc(NCc2cc(F)ccc2F)c([N+](=O)[O-])c1", "note": "(stereo not drawn)", "max response": "-1.72% (inactive)"}, {"smiles": "O=C(Cn1c(N2CCN(C/C=C/c3ccccc3)CC2)nc2ccccc21)c1ccccc1", "max response": "8.47% (inactive)"}, {"smiles": "CC(C)c1nc2sc3c(c2c(=O)n1N)CC(C)(C)OC3", "max response": "11.6% (inactive)"}, {"smiles": "Oc1c(C=Nc2cccc3nsnc23)ccc2ccccc12", "max response": "16.7% (active)"}, {"smiles": "Cn1cccc1-c1nc2ccccc2n1C", "max response": "18% (active)"}, {"smiles": "O=C(Nc1ccc2c(c1)OCCO2)C(c1ccc(F)cc1)N1CCCCC1", "note": "(stereo not drawn)", "max response": "-0.355% (inactive)"}]}]}
